This is an account of results in PubChem BioAssay (EPA / NIEHS).

Read-out in test [1]: Monokine induced gamma interferon (MIG), CXCL9 (gene 4283)
Description: BSK_hDFCGF_MIG: BioMAP Diversity Plus: hDFCGF Assay for Monokine induced gamma interferon (MIG) Biomarker Activity (AID 2283063). The conditions noted are these: primary human foreskin fibroblasts; actives raise or lower the signal. Put shortly: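 Fibroblasts (human foreskin, primary) dosed, 24 h, MIG by ELISA; fit bidirectional vs DMSO.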

Read-out in test [2]: Vascular cell adhesion molecule 1 (VCAM1), VCAM1 (gene 7412)
Briefly: BSK_hDFCGF_VCAM1: BioMAP Diversity Plus: hDFCGF Assay for Vascular cell adhesion molecule 1 (VCAM1) Biomarker Activity (AID 2283065).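 On AC50: VCAM-1 protein level quantified by ELISA after 24 h chemical exposure.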 The conditions noted are these: primary human foreskin fibroblasts; actives raise or lower the signal. The procedure, abridged:
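ELISA read-out of VCAM-1 on human skin fibroblasts, 24 h post-dose; gain or loss of signal fitted bidirectionally against DMSO baseline.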

Read-out in test [3]: Plasminogen activator inhibitor-1 (PAI1), SERPINE1 (gene 5054)
Description: BSK_hDFCGF_PAI1: BioMAP Diversity Plus: hDFCGF Assay for Plasminogen activator inhibitor-1 (PAI1) Biomarker Activity (AID 2283066). The following applies: primary human foreskin fibroblasts; actives raise or lower the signal. The procedure, abridged: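 Primary dermal fibroblasts (human foreskin), hDFCGF system; compound 24 h; PAI-1 by ELISA; bidirectional fit vs DMSO control.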

Read-out in test [4]: Intercellular Adhesion Molecule 1 (ICAM1), ICAM1 (gene 3383)
Description: BSK_KF3CT_ICAM1: BioMAP Diversity Plus: KF3CT Assay for Intercellular Adhesion Molecule 1 (ICAM1) Biomarker Activity (AID 2283067). The following applies: primary human keratinocytes with fibroblasts; actives raise or lower the signal. The procedure, abridged: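 ELISA readout of ICAM-1; KF3CT human skin co-culture (keratinocytes + foreskin fibroblasts), 24 h post-dose; gain/loss fit vs DMSO baseline.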

Read-out in test [5]: Interferon-gamma inducible Protein 10 (IP10), CXCL10 (gene 3627)
Description: BSK_KF3CT_IP10: BioMAP Diversity Plus: KF3CT Assay for Interferon-gamma inducible Protein 10 (IP10) Biomarker Activity (AID 2283068). The conditions noted are these: primary human keratinocytes with fibroblasts; actives raise or lower the signal. Put shortly: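 ELISA read-out of IP-10 after 24 h chemical dosing of human skin primary co-culture (keratinocytes, foreskin fibroblasts). Gain or loss of signal relative to DMSO, bidirectional curve fit.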

Test [6] is described as follows: BSK_KF3CT_SRB: Viability Assessment in the BioMAP Diversity Plus: KF3CT Assay (AID 2283069).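 Further: total protein by sulforhodamine B staining as a cytotoxicity measure; read 24 h after compound addition.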 The conditions noted are these: primary human keratinocytes with fibroblasts. Put shortly: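 Human keratinocyte and foreskin fibroblast co-culture exposed to chemical for 24 h. Total protein measured in parallel cultures by 0.1% sulforhodamine B staining after 10% TCA fixation, read at 560 nm; bidirectional fit relative to DMSO.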

Read-out in test [7]: TIMP metallopeptidase inhibitor 2 (TIMP2), TIMP2 (gene 7077)
Briefly: BSK_KF3CT_TIMP2: BioMAP Diversity Plus: KF3CT Assay for TIMP metallopeptidase inhibitor 2 (TIMP2) Biomarker Activity (AID 2283071). The following applies: primary human keratinocytes with fibroblasts; actives raise or lower the signal. The procedure, abridged: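 Cells: human keratinocytes co-cultured with foreskin fibroblasts. Treat with chemical, 24 h. Measure TIMP-2 by ELISA; fit curves bidirectionally vs DMSO baseline.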

Read-out in test [8]: Transforming growth factor beta 1 (TGFb1), TGFB1 (gene 7040)
Description: BSK_KF3CT_TGFb1: BioMAP Diversity Plus: KF3CT Assay for Transforming growth factor beta 1 (TGFb1) Biomarker Activity (AID 2283072). The conditions noted are these: primary human keratinocytes with fibroblasts; actives raise or lower the signal. The procedure, abridged:
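Primary human skin cells (keratinocytes, foreskin fibroblasts) were co-cultured, exposed to test chemical and sampled at 24 h. TGF-b1 levels were measured by ELISA and fitted bidirectionally relative to DMSO.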

Read-out in test [9]: C-C motif chemokine 2 (Homo sapiens) (UniProt P13500)
Description: BSK_KF3CT_MCP1: BioMAP Diversity Plus: KF3CT Assay for Monocyte Chemoattractant Protein 1 (MCP1/CCL2) Biomarker Activity (AID 2283073). The conditions noted are these: primary human keratinocytes with fibroblasts; actives raise or lower the signal. The procedure, abridged: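 KF3CT skin co-culture (keratinocytes/foreskin fibroblasts), 24 h post-dose; MCP-1 by ELISA; gain/loss of signal fit bidirectionally vs DMSO baseline.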

Read-out in test [10]: Matrix Metallopeptidase 9 (MMP9), MMP9 (gene 4318)
Briefly: BSK_KF3CT_MMP9: BioMAP Diversity Plus: KF3CT Assay for Matrix Metallopeptidase 9 (MMP9) Biomarker Activity (AID 2283074).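 On AC50: MMP9 protein level quantified by ELISA in the co-culture.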 The conditions noted are these: primary human keratinocytes with fibroblasts; actives raise or lower the signal. Put shortly:
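Human keratinocyte and foreskin fibroblast co-culture exposed to chemicals for 24 h; MMP9 biomarker measured by ELISA, bidirectional fitting relative to DMSO; cytotoxicity tracked by SRB total protein staining in parallel cultures.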

Read-out in test [11]: urokinase plasminogen activator (uPA), PLAU (gene 5328)
Description: BSK_KF3CT_uPA: BioMAP Diversity Plus: KF3CT Assay for urokinase plasminogen activator (uPA) Biomarker Activity (AID 2283075). The conditions noted are these: primary human keratinocytes with fibroblasts; actives raise or lower the signal. Put shortly: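 Primary human keratinocyte/foreskin fibroblast co-culture exposed to chemical; uPA measured by ELISA at 24 h. Bidirectional fit versus DMSO, with parallel SRB total-protein staining for cytotoxicity.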

Read-out in a further test: CD40, CD40 (gene 958)
Description: BSK_LPS_CD40: BioMAP Diversity Plus: LPS Assay for CD40 Biomarker Activity (AID 2283076). The conditions noted are these: primary human HUVEC with PBMC; actives raise or lower the signal. Put shortly: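 ELISA readout of CD40 in HUVEC/PBMC co-culture (BSK_LPS system), 24 h post-dosing; bidirectional curve fit, DMSO baseline; parallel SRB total-protein staining for cytotoxicity.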

Read-out in test [12]: E-selectin (Homo sapiens) (UniProt P16581)
Description: BSK_LPS_Eselectin: BioMAP Diversity Plus: LPS Assay for Eselectin Biomarker Activity (AID 2283077). The following applies: primary human HUVEC with PBMC; actives raise or lower the signal. Put shortly: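 ELISA readout of E-selectin, 24 h post-dose, HUVEC + PBMC co-culture (LPS system). Gain or loss of signal vs DMSO baseline, bidirectional fit.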

Read-out in test [13]: Interleukin-8 (IL8), CXCL8 (gene 3576)
Briefly: BSK_LPS_IL8: BioMAP Diversity Plus: LPS Assay for Interleukin-8 (IL8) Biomarker Activity (AID 2283078). The following applies: primary human HUVEC with PBMC; actives raise or lower the signal. The procedure, abridged: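 HUVEC + PBMC co-culture, LPS-activated; test chemicals dosed, IL-8 read by ELISA at 24 h. Bidirectional curve fit vs DMSO baseline (gain or loss of signal).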

Test [14] is described as follows: BSK_LPS_SRB: Viability Assessment in the BioMAP Diversity Plus: LPS Assay (AID 2283079).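 Further: total protein by sulforhodamine B absorbance as a cytotoxicity measure; measured one day after compound addition; fitted in both directions against DMSO so loss or gain of signal counts.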 The conditions noted are these: primary human HUVEC with PBMC. Put shortly: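 HUVEC + PBMC co-culture, LPS-stimulated; compound 24 h. 10% TCA fix, 0.1% SRB stain, A560. Bidirectional fit vs DMSO.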
Read-out in test [15]: Interleukin-1 alpha (IL1a), IL1A (gene 3552)
Description: BSK_LPS_IL1a: BioMAP Diversity Plus: LPS Assay for Interleukin-1 alpha (IL1a) Biomarker Activity (AID 2283080). The conditions noted are these: primary human HUVEC with PBMC; actives raise or lower the signal. The procedure, abridged:
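HUVEC/PBMC co-culture, LPS system; 24 h after dosing; IL-1a by ELISA; gain or loss of signal fitted bidirectionally vs DMSO baseline.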

Test [16] in a line: BSK_LPS_PGE2: BioMAP Diversity Plus: LPS Assay for Prostaglandin E2 (PGE2) Biomarker Activity (AID 2283082).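 On AC50: secreted prostaglandin E2 measured by ELISA in LPS-stimulated co-culture.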 The conditions noted are these: primary human HUVEC with PBMC; actives raise or lower the signal. Put shortly: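 LPS-activated HUVEC/PBMC co-culture; cmpd dosed, 24 h; PGE2 by ELISA; bidirectional fit vs DMSO; SRB (0.1%, TCA-fixed, 560 nm) in parallel plates for overt cytotox.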

Read-out in test [17]: Interleukin-1 alpha (IL1a), IL1A (gene 3552)
Description: BSK_KF3CT_IL1a: BioMAP Diversity Plus: KF3CT Assay for Interleukin-1 alpha (IL1a) Biomarker Activity (AID 2283070). The conditions noted are these: primary human keratinocytes with fibroblasts; actives raise or lower the signal. The procedure, abridged:
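Primary human keratinocyte plus foreskin fibroblast co-culture, dosed and measured at 24 h in 96-well plates. IL-1a level quantified by ELISA; bidirectional fit relative to DMSO.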

Read-out in test [18]: Monocyte Chemoattractant Protein-1 (MCP1), CCL2 (gene 6347)
Briefly: BSK_LPS_MCP1: BioMAP Diversity Plus: LPS Assay for Monocyte Chemoattractant Protein-1 (MCP1) Biomarker Activity (AID 2283081).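 Further: secreted MCP-1 protein quantified by ELISA in culture supernatant.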 The following applies: primary human HUVEC with PBMC; actives raise or lower the signal. Put shortly:
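ELISA read-out of MCP-1 after 24 h chemical dosing of a human umbilical vein endothelial cell/peripheral blood mononuclear cell co-culture stimulated with LPS. Gain or loss of signal fitted relative to DMSO controls.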

Structures are written as SMILES. Active and inactive are the calls of the source. How the source made its calls: active means hit-call score of the fitted dose curve at least 0.9, where 1 is the maximum; inactive means score below 0.9.

Sequence of E-selectin (Homo sapiens) (P16581 whole entry, looked up): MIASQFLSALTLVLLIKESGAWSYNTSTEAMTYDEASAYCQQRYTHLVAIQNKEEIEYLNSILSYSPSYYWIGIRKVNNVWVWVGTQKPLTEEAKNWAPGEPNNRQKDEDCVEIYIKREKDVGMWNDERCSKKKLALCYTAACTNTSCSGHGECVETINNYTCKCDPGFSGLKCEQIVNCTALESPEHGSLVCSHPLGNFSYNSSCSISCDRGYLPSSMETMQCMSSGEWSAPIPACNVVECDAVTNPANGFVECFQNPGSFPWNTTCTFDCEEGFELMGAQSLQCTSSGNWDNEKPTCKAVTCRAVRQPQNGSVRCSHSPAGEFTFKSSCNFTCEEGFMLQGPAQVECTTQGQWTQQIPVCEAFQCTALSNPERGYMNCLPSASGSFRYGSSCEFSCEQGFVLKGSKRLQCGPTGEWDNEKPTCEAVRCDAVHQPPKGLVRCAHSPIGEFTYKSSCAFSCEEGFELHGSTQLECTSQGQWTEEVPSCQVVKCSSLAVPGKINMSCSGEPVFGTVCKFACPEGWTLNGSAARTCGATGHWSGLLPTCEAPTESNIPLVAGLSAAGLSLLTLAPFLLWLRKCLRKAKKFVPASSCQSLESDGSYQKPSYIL

`CC(C)CCCCCCCOC(=O)CCCCC(=O)OCCCCCCCC(C)C`: the result in test [1], in test [2], in test [3], in test [4], in test [5] and in test [6] was inactive. In addition, the outcome in [7] was “inactive”; in [8], “inactive”; in [9], “inactive”; in test [10], “inactive”; in [11], “inactive”; in the test with CD40, CD40 (gene 958) it was “inactive”. For the same compound, the result in [12], in [13], in test [14], in [15] and in test [16] was inactive.
Take `CCCN(C1CCN(C(=O)C2CCNCC2)CC1)[C@@H]1CCc2ccc(OC)cc2C1`: the result in [1], in test [2], in test [4], in test [5], in [6] and in [17] was inactive. Also, the outcome was “inactive” in test [7]; “inactive” in [8]; “inactive” in test [9]; “inactive” in test [10]; “inactive” in [11]; “inactive” with CD40, CD40 (gene 958). Moreover, the outcome in test [12], in test [13], in test [14] and in test [15] was inactive.
With `CC(C)=CCC/C(C)=C\CO`, the result in test [1], in test [2], in test [3], in test [4], in test [5] and in test [6] was inactive. The outcome in [7], in [9], in test [10], in [11], in [13] and in test [14] was inactive. Also, the result in [15] was inactive.
A word on the AC50: it is the concentration at which the activity in the assay is half-maximal. Take `CCCCCCc1ccc(O)cc1O`: the AC50 in [1] was 33.6 µM (active); in [2], 28.1 µM (active); in [3], 30.7 µM (active); in [4] it was 31.3 µM (active); in test [7] it was 32.7 µM (active); in test [8], 29.7 µM (active). Further, the AC50 was 26.2 µM (active) in test [9]; 34.1 µM (active) in [10]; 31.6 µM (active) in test [11]; 27.6 µM (active) in the test with CD40, CD40 (gene 958); 31.8 µM (active) in test [12]; 29.6 µM (active) in test [13]. Also, the AC50 was 28.5 µM (active) in test [14], 26.6 µM (active) in test [15] and 30.2 µM (active) in test [18].
`Oc1ccc2c(c1)-c1ccccc1C2`: the outcome in test [1], in [2], in test [3], in [4], in test [5] and in test [6] was inactive. Also, the result in [7], in test [8], in [9], in test [10], in [11] and in [12] was inactive. Further, the outcome in test [13] and in test [15] was inactive. For the same compound, the half-maximal activity concentration (AC50) in the test with CD40, CD40 (gene 958) was 20 µM (active); in test [14], 20 µM (active); in test [16], 13.2 µM (active).
